In PubChem BioAssay (NCATS):
Inconclusive results are not listed. A call without a number means that no potency is given here. Calls of active or inactive are those of the source. Calls follow the shape of the dose curve; as a rule, active = well fitted curve in the direction sought with a large enough effect; inconclusive = small, poorly fitted or top-dose-only effect, or another doubt; inactive = no such curve, though single readings can be large; an effect the other way counts as inactive or inconclusive.

Key:
[1] = Primary qHTS for inhibitors of nuclear receptor binding SET domain protein 2 (NSD2) in an isogenic RCH-ACV NSD2 p.E1099K mutant (9B) (AID 1645876)
[2] = Primary qHTS for inhibitors of nuclear receptor binding SET domain protein 2 (NSD2) in an RCH-ACV wild type WT cells (2C) (AID 1645877)
Also: nearly all actives have a fitted effect of over 70% in size.
Potency is read from the fitted curve at half-maximal effect.

Structure (SMILES) | Potency [1] | Potency [2]
Nc1ncnc2c1ncn2Cc1c(F)cccc1Cl | inactive | inactive
CCCCN(CCCC)C(C(N)=O)c1ccc(OC)cc1 (stereo not drawn) | inactive | inactive
OC[C@]1(O)OC[C@@H](O)[C@H](O)[C@@H]1O | inactive | inactive
COCCc1ccccn1 | inactive | inactive
Cc1cnc(NS(=O)(=O)c2ccc(N)cc2)nc1 | inactive | inactive
COc1cc(C=O)ccc1O | inactive | inactive
O=C(OCCN1CCOCC1)c1cccnc1Nc1cccc(C(F)(F)F)c1 | inactive | inactive
COc1ccc2cc(C=O)ccc2c1 | inactive | inactive
Nc1ccc([N+](=O)[O-])c(C(F)(F)F)c1 | inactive | inactive
Nc1cc(C(F)(F)F)ccc1S | 9.44 µM (active) | 15 µM (active)
CCc1cccc2c(CCO)c[nH]c12 | inactive | inactive
COc1cc(S(N)(=O)=O)cc(C(=O)O)c1OC | inactive | inactive
O=c1[nH]c2ccccc2c(=O)n1CCCl | inactive | inactive
CC(C)OP(=O)(CP(=O)(OC(C)C)OC(C)C)OC(C)C | inactive | inactive
O=C(NO)c1ccccc1 | 36.6 µM (active) | 25.9 µM (active)
Cc1cccc(OCC(O)CNC(C)(C)C)c1C (stereo not drawn) | inactive | inactive
Cc1ccc2ccc(Cl)cc2n1 | inactive | inactive
C[C@H](N)C(=O)N[C@@H](C)C(=O)NC1[C@H]2CN(c3nc4c(cc3F)c(=O)c(C(=O)O)cn4-c3ccc(F)cc3F)C[C@@H]12 (stereo partly drawn) | 7.5 µM (active) | 6.68 µM (active)
CCOC(=O)N1CCC(Nc2ccc(Cl)cc2N)CC1 | 13.3 µM (active) | 11.9 µM (active)
